# Results from the supplement of paper PMC8728848.
# The sample as a whole holds a higher share of the strongest signals than the screen did.
# Columns and labels:
# Assay in all cases: glycan array binding signal (z-score within array); higher = stronger binding
# Conditions in all cases: glycan notation: IUPAC condensed, linker removed
# [1] = target: Fuc(a1-2)Gal(b1-3)GalNAc(b1-3)Gal
# How it was run: (§1)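 The Consortium for Functional Glycomics database supplied 3228 glycan arrays, of which those lacking an available protein sequence were dropped. The binding signal, a within-array Z-score, was averaged across arrays of the same protein sequence and across linkers. Negative scores can be read as non-binding.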
# [2] = target: Fuc(a1-2)Gal(b1-3)GalNAc(b1-4)[Neu5Ac(a2-3)]Gal(b1-4)Glc
# How it was run: as §1
# [3] = target: Fuc(a1-2)Gal(b1-3)GlcNAc
# How it was run: as §1
# [4] = target: Fuc(a1-2)Gal(b1-4)Glc
# How it was run: as §1
# [5] = target: Fuc(a1-2)[Gal(a1-3)]Gal(b1-4)GlcNAc
# How it was run: as §1
# [6] = target: Fuc(a1-2)[GalNAc(a1-3)]Gal(b1-4)Glc
# How it was run: as §1
# [7] = target: Fuc(a1-2)[GalNAc(a1-3)]Gal(b1-4)GlcNAc(b1-3)Gal(b1-4)GlcNAc(b1-3)Gal(b1-4)GlcNAc
# How it was run: as §1
# [8] = target: Fuc(a1-3)GlcNAc
# How it was run: as §1
# [9] = target: Fuc(a1-3)[Gal(b1-4)]GlcNAc(b1-3)GalNAc
# How it was run: as §1
# [10] = target: Gal(a1-3)Gal(b1-3)Glc
# How it was run: as §1
# [11] = target: Gal(a1-3)Gal(b1-3)GlcNAc(b1-2)Man(a1-3)[Gal(a1-3)Gal(b1-3)GlcNAc(b1-2)Man(a1-6)]Man(b1-4)GlcNAc(b1-4)GlcNAc
# How it was run: as §1
# [12] = target: Gal(a1-3)Gal(b1-3)GlcNAc(b1-6)GalNAc
# How it was run: as §1
# [13] = target: Gal(a1-4)Gal(b1-4)Glc
# How it was run: as §1
# [14] = target: Gal(b1-3)Gal(b1-4)GlcNAc
# How it was run: as §1
# [15] = target: Gal(b1-3)GalNAc(b1-4)[Neu5Ac(a2-3)]Gal(b1-4)Glc
# How it was run: as §1
# [16] = target: Gal(b1-3)GlcNAc(a1-6)Gal(b1-4)GlcNAc
# How it was run: as §1
# [17] = target: Gal(b1-3)GlcNAc(b1-2)Man
# How it was run: as §1
# [18] = target: Gal(b1-3)GlcNAc(b1-3)Gal(b1-4)GlcNAc(b1-6)[Gal(b1-3)GlcNAc(b1-3)]Gal(b1-4)Glc
# How it was run: as §1
# [19] = target: Gal(b1-3)[Fuc(a1-4)]GlcNAc(b1-3)Gal(b1-3)[Fuc(a1-4)]GlcNAc
# How it was run: as §1
# [20] = target: Gal(b1-4)GlcNAc(b1-2)Man(a1-3)[Gal(b1-4)GlcNAc(b1-2)Man(a1-6)][Gal(b1-4)GlcNAc(b1-4)]Man(b1-4)GlcNAc(b1-4)[Fuc(a1-6)]GlcNAc
# How it was run: as §1
# [21] = target: Gal(b1-4)GlcNAc(b1-2)Man(a1-3)[Man(a1-6)]Man(b1-4)GlcNAc(b1-4)GlcNAc
# How it was run: as §1
# [22] = target: Gal(b1-4)GlcNAc(b1-2)Man(a1-6)[GlcNAc(b1-2)Man(a1-3)]Man(b1-4)GlcNAc(b1-4)GlcNAc
# How it was run: as §1
# [23] = target: Gal(b1-4)GlcNAc(b1-2)[Gal(b1-4)GlcNAc(b1-6)]Man(a1-6)[GlcNAc(b1-4)][Gal(b1-4)GlcNAc(b1-2)Man(a1-3)]Man(b1-4)GlcNAc(b1-4)GlcNAc
# How it was run: as §1
# [24] = target: Gal(b1-4)GlcNAc(b1-3)[Gal(b1-4)GlcNAc(b1-6)]GalNAc
# How it was run: as §1
# [25] = target: Gal3S(b1-4)Glc
# How it was run: as §1
# [26] = target: Gal3S6S(b1-4)GlcNAc
# How it was run: as §1
# [27] = target: Gal3S6S(b1-4)GlcNAc6S
# How it was run: as §1
# [28] = target: Glc(a1-6)Glc(a1-6)Glc
# How it was run: as §1
# [29] = target: Glc(b1-6)Glc
# How it was run: as §1
# [30] = target: GlcNAc(a1-4)Gal(b1-3)GlcNAc
# How it was run: as §1
# [31] = target: GlcNAc(a1-4)Gal(b1-4)GlcNAc(b1-3)Gal(b1-4)GlcNAc
# How it was run: as §1
# [32] = target: GlcNAc(b1-3)Gal(b1-4)GlcNAc(b1-6)[GlcNAc(b1-3)]Gal(b1-4)GlcNAc
# How it was run: as §1
# [33] = target: GlcNAc(b1-3)[GlcNAc(b1-6)]GalNAc
# How it was run: as §1
# [34] = target: GlcNAc(b1-4)GlcNAc(b1-4)GlcNAc(b1-4)GlcNAc(b1-4)GlcNAc
# How it was run: as §1
# [35] = target: Man(a1-2)Man(a1-2)Man(a1-3)Man
# How it was run: as §1
# [36] = target: MurNAc(b1-4)GlcNAc
# How it was run: as §1
# [37] = target: Neu5Ac(a2-3)Gal(b1-3)GalNAc(b1-4)[Neu5Ac(a2-8)Neu5Ac(a2-3)]Gal(b1-4)Glc
# How it was run: as §1
# [38] = target: Neu5Ac(a2-3)Gal(b1-4)GlcNAc(b1-3)Gal(b1-4)GlcNAc(b1-3)[Neu5Ac(a2-3)Gal(b1-4)GlcNAc(b1-3)Gal(b1-4)GlcNAc(b1-6)]GalNAc
# How it was run: as §1
# [39] = target: Neu5Ac(a2-3)Gal(b1-4)GlcNAc(b1-3)[Neu5Ac(a2-3)Gal(b1-4)GlcNAc(b1-6)]GalNAc
# How it was run: as §1
# [40] = target: Neu5Ac(a2-3)Gal6S(b1-4)[Fuc(a1-3)]GlcNAc
# How it was run: as §1
# [41] = target: Neu5Ac(a2-6)Gal(b1-4)GlcNAc(b1-2)Man(a1-3)[Neu5Ac(a2-3)Gal(b1-4)GlcNAc(b1-2)Man(a1-6)]Man(b1-4)GlcNAc(b1-4)GlcNAc
# How it was run: as §1
# [42] = target: Neu5Ac(a2-6)Gal(b1-4)GlcNAc(b1-2)Man(a1-3)[Neu5Ac(a2-6)Gal(b1-4)GlcNAc(b1-2)Man(a1-6)]Man(b1-4)GlcNAc(b1-4)GlcNAc
# How it was run: as §1
# [43] = target: Neu5Ac(a2-6)Gal(b1-4)GlcNAc(b1-3)Gal(b1-4)GlcNAc(b1-3)GalNAc
# How it was run: as §1
# [44] = target: Neu5Ac(a2-6)Gal(b1-4)GlcNAc(b1-3)GalNAc
# How it was run: as §1
# [45] = target: Neu5Ac(a2-8)Neu5Ac(a2-3)Gal(b1-3)GalNAc(b1-4)[Neu5Ac(a2-3)]Gal(b1-4)Glc
# How it was run: as §1
# [46] = target: Neu5Ac(a2-8)Neu5Ac(a2-3)[Gal(b1-3)GalNAc(b1-4)]Gal(b1-4)Glc
# How it was run: as §1
# [47] = target: Neu5Ac(a2-8)Neu5Ac(a2-8)Neu5Ac(a2-3)[Gal(b1-3)GalNAc(b1-4)]Gal(b1-4)Glc
# How it was run: as §1
# [48] = target: Neu5Ac(a2-8)Neu5Gc(a2-3)Gal(b1-4)GlcNAc
# How it was run: as §1
# [49] = target: Neu5Gc(a2-3)Gal(b1-4)Glc
# How it was run: as §1
# [50] = target: Neu5Gc(a2-3)Gal(b1-4)[Fuc(a1-4)]GlcNAc
# How it was run: as §1
binder,measurement,setting,value
"OVGAL11 (Ovis aries), AAF64320 (protein) MDSLPNPYLQSVSLTVCYMVKIKANLLSAFGKNPELQVDFGTGTGQGGNIPFRFWYCDGMVVMNTFTDGSWQKEEKVLTDAFVPGQPFELQFLVLEKEYQVFVKNKPICQFAHRLPLQSVKMLDVRGDIVLTSVDTL",glycan array binding signal (z-score),[1],1.72
same,glycan array binding signal (z-score),[2],6.31
same,glycan array binding signal (z-score),[3],-0.096
same,glycan array binding signal (z-score),[4],-0.057
same,glycan array binding signal (z-score),[5],0.2
same,glycan array binding signal (z-score),[6],0.204
same,glycan array binding signal (z-score),[7],-0.076
same,glycan array binding signal (z-score),[8],4.51
same,glycan array binding signal (z-score),[9],-0.106
same,glycan array binding signal (z-score),[10],-0.398
same,glycan array binding signal (z-score),[11],-0.081
same,glycan array binding signal (z-score),[12],-0.082
same,glycan array binding signal (z-score),[13],-0.104
same,glycan array binding signal (z-score),[14],-0.063
same,glycan array binding signal (z-score),[15],1.62
same,glycan array binding signal (z-score),[16],-0.11
same,glycan array binding signal (z-score),[17],-0.023
same,glycan array binding signal (z-score),[18],-0.113
same,glycan array binding signal (z-score),[19],-0.101
same,glycan array binding signal (z-score),[20],-0.011
same,glycan array binding signal (z-score),[21],-0.086
same,glycan array binding signal (z-score),[22],-0.094
same,glycan array binding signal (z-score),[23],-0.095
same,glycan array binding signal (z-score),[24],0.686
same,glycan array binding signal (z-score),[25],0.199
same,glycan array binding signal (z-score),[26],-0.175
same,glycan array binding signal (z-score),[27],0.724
same,glycan array binding signal (z-score),[28],-0.089
same,glycan array binding signal (z-score),[29],0.568
same,glycan array binding signal (z-score),[30],-0.114
same,glycan array binding signal (z-score),[31],-0.089
same,glycan array binding signal (z-score),[32],-0.102
same,glycan array binding signal (z-score),[33],-0.084
same,glycan array binding signal (z-score),[34],-0.316
same,glycan array binding signal (z-score),[35],4.38
same,glycan array binding signal (z-score),[36],-0.098
same,glycan array binding signal (z-score),[37],-0.069
same,glycan array binding signal (z-score),[38],-0.068
same,glycan array binding signal (z-score),[39],-0.097
same,glycan array binding signal (z-score),[40],-0.219
same,glycan array binding signal (z-score),[41],-0.08
same,glycan array binding signal (z-score),[42],-0.138
same,glycan array binding signal (z-score),[43],-0.065
same,glycan array binding signal (z-score),[44],-0.082
same,glycan array binding signal (z-score),[45],1.75
same,glycan array binding signal (z-score),[46],13.5
same,glycan array binding signal (z-score),[47],-0.044
same,glycan array binding signal (z-score),[48],0.807
same,glycan array binding signal (z-score),[49],-0.214
same,glycan array binding signal (z-score),[50],0.714
